About 83,000 compounds went through this panel and 20% of them were active in at least one assay; those are over-represented in the sample as a whole.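 48-hour exposure, single concentration, 96-well plates; percent growth endpoint where 0 means no net growth. Active: below 10.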 A number with no mark means an inactive call. The source made the active and inactive calls.

Among the test systems are NCI-H23 lung; NCI-H226 lung; NCI-H322M lung; HOP-62 NSCLC; NCI-H460 lung; HOP-92 NSCLC; NCI-H522 lung; A549/ATCC NSCLC; 786-0 renal; COLO 205 colon; DU-145 prostate; K-562 leukemia; MALME-3M melanoma; MDA-MB-231 breast; RXF 393 renal; SF-268 CNS; SF-295 CNS; SF-539 CNS; UACC-257 melanoma; M14 melanoma.
Common to all, as to assay: NCI-60 one-dose screen, 48 h (100 = growth as untreated, 0 = no growth, -100 = all killed)
Conditions in all cases: 10 µM unless noted

On to `O=C1C2CCC1C(N1CCCC1)CC2` (stereo not given), for which the growth in the assay on NCI-H23 lung was 105%; in the assay on NCI-H226 lung, 95.9%; in the assay with NCI-H322M lung, 92.5%; in the assay with HOP-62 NSCLC it was 101%; in the assay on NCI-H460 lung it was 103%; with HOP-92 NSCLC, 85.5%. For the same molecule, the growth with NCI-H522 lung was 94.9%; in the assay on A549/ATCC NSCLC it was 97.8%; with 786-0 renal it was 98.4%; with COLO 205 colon, 107%; in the assay with DU-145 prostate it was 107%; with K-562 leukemia, 98.8%. Also, the growth in the assay with MALME-3M melanoma is 94.7%; in the assay on MDA-MB-231 breast, 110%; in the assay on RXF 393 renal, 104%; with SF-268 CNS it was 102%; in the assay on SF-295 CNS, 95.5%; with SF-539 CNS, 95%. For the same molecule, the values for the growth with UACC-257 melanoma and with M14 melanoma were 93% and 101%, respectively.
Consider `CN1CCCCC1C(C)(O)c1ccccc1` (stereo not given), for which the growth in the assay with NCI-H23 lung is 106%; in the assay with NCI-H226 lung, 99.7%; with NCI-H322M lung, 101%; in the assay on HOP-62 NSCLC it was 92.9%; in the assay on NCI-H460 lung, 107%; in the assay on HOP-92 NSCLC, 98.6%. Besides, the growth in the assay with NCI-H522 lung was 89.9%; in the assay on A549/ATCC NSCLC, 92%; in the assay with 786-0 renal, 95.1%; with COLO 205 colon, 114%; with DU-145 prostate it was 111%; with K-562 leukemia, 114%. The growth with MALME-3M melanoma was 97.6%; in the assay with MDA-MB-231 breast, 112%; with RXF 393 renal, 116%; in the assay on SF-268 CNS it was 101%; in the assay with SF-295 CNS, 96.2%; in the assay with SF-539 CNS, 93.6%. Besides, the values for the growth in the assay with UACC-257 melanoma and with M14 melanoma were 96.5% and 92.9%, respectively.
As to `C[C@]12CCc3sc(NCCc4ccccc4)nc3C1=CC[C@@H]1[C@@H]2CC[C@]2(C)C(=O)CC[C@@H]12`, the growth was 66.6% with NCI-H23 lung; 84.1% in the assay with NCI-H226 lung; 91.9% in the assay with NCI-H322M lung; 102% in the assay on HOP-62 NSCLC; 72.8% in the assay with NCI-H460 lung; 66.4% in the assay with HOP-92 NSCLC. In addition, the growth in the assay on NCI-H522 lung is 44.1%; in the assay on A549/ATCC NSCLC, 87.8%; in the assay with 786-0 renal it was 4.36% (active); in the assay on COLO 205 colon, 90.6%; with DU-145 prostate it was 33.9%; in the assay on K-562 leukemia it was 5.14% (active). Further, the growth is 73.3% with MALME-3M melanoma; 83.1% in the assay on MDA-MB-231 breast; 20% in the assay on RXF 393 renal; 83.9% with SF-268 CNS; 68.4% with SF-295 CNS; 64.8% in the assay on SF-539 CNS. The growth in the assay with UACC-257 melanoma is 87.4%; with M14 melanoma it was 85.4%.
As to `CC(C)CCC1(CCCl)C(=O)NC(=O)NC1=O`, the growth was 99.6% in the assay on NCI-H23 lung; 96.6% with NCI-H226 lung; 101% with NCI-H322M lung; 106% in the assay on HOP-62 NSCLC; 101% with NCI-H460 lung; 91.2% with HOP-92 NSCLC. Besides, the growth is 104% in the assay with NCI-H522 lung; 91% in the assay with A549/ATCC NSCLC; 96.1% in the assay with 786-0 renal; 110% in the assay on COLO 205 colon; 107% in the assay with DU-145 prostate; 116% in the assay on K-562 leukemia. Besides, the growth is 95.3% with MALME-3M melanoma; 101% with MDA-MB-231 breast; 98.1% with RXF 393 renal; 109% in the assay on SF-268 CNS; 96.2% in the assay on SF-295 CNS; 100% with SF-539 CNS. Moreover, the values for the growth with UACC-257 melanoma and in the assay with M14 melanoma were 91.1% and 96.7%, respectively.
In the case of `O=C1NC(=O)C(=Cc2ccc(OCCCCC3CCCCC3)c(Cl)c2)C(=O)N1`, the growth in the assay with NCI-H23 lung is 96.7%; in the assay with NCI-H226 lung, 102%; with NCI-H322M lung, 105%; with HOP-62 NSCLC, 89.7%; in the assay on NCI-H460 lung, 93.8%; with HOP-92 NSCLC, 87.4%. For the same molecule, the growth in the assay with NCI-H522 lung is 81.1%; in the assay with A549/ATCC NSCLC it was 92.6%; in the assay on 786-0 renal, 88.2%; in the assay on COLO 205 colon it was 112%; in the assay on DU-145 prostate, 106%; in the assay with K-562 leukemia, 88.3%. In addition, the growth in the assay with MALME-3M melanoma was 110%; in the assay on MDA-MB-231 breast it was 100%; in the assay with RXF 393 renal, 103%; with SF-268 CNS, 99.7%; with SF-295 CNS it was 94%; with SF-539 CNS it was 92.8%. Besides, the growth with UACC-257 melanoma was 107%; in the assay with M14 melanoma it was 86.6%.
As to `CC(=O)OC1CCC2(C)C(CCC3C2CC(=O)C2(C)C3CC(Sc3ccc(N(CCCl)CCCl)cc3)C2C(C)=O)C1` (stereo not given), the growth in the assay with NCI-H23 lung was 97.3%; in the assay with NCI-H226 lung, 83.7%; in the assay with NCI-H322M lung, 104%; with HOP-62 NSCLC, 108%; with NCI-H460 lung, 32.5%; with HOP-92 NSCLC, 109%. Also, the growth in the assay with NCI-H522 lung was 83%; in the assay with A549/ATCC NSCLC, 55.6%; with 786-0 renal, 82.6%; in the assay with COLO 205 colon, 9.14% (active); in the assay with DU-145 prostate, 100%; in the assay with K-562 leukemia, 7.43% (active). Also, the growth in the assay with MALME-3M melanoma was 139%; in the assay on MDA-MB-231 breast it was 85.6%; in the assay with RXF 393 renal, 107%; in the assay on SF-268 CNS it was 85.9%; in the assay on SF-295 CNS it was 67.6%; with SF-539 CNS, 13.7%. Besides, the figures for the growth in the assay with UACC-257 melanoma and in the assay on M14 melanoma were 90.3% and 81%, respectively.
For `O=C([O][Hg][CH2]C1OCCOC1[CH2][Hg][O]C(=O)c1ccccc1)c1ccccc1` (stereo not given), the growth in the assay on NCI-H23 lung is 46.7%; with NCI-H226 lung, 118%; in the assay on NCI-H322M lung, 116%; in the assay on HOP-62 NSCLC, 98.6%; with NCI-H460 lung, 117%; in the assay on HOP-92 NSCLC, -88.3% (active). The growth is -64.1% (active) in the assay on NCI-H522 lung; 101% in the assay on A549/ATCC NSCLC; 79.4% in the assay on 786-0 renal; -64.7% (active) in the assay on COLO 205 colon; 90.1% in the assay on DU-145 prostate; -36% (active) in the assay with K-562 leukemia. In addition, the growth in the assay on MALME-3M melanoma is -98.3% (active); in the assay with MDA-MB-231 breast, 93.2%; in the assay with RXF 393 renal, -90.1% (active); in the assay on SF-268 CNS, 114%; with SF-295 CNS it was 112%; in the assay with SF-539 CNS, 79.8%. Further, the growth in the assay with UACC-257 melanoma is -96.4% (active); in the assay with M14 melanoma, 73.3%.

The values above are taken from PubChem BioAssay (NCI).
